Measured values taken from PubChem BioAssay AID1345085 (National Center for Advancing Translational Sciences (NCATS), 2018).
Records with an inconclusive call do not appear. Values without a mark were called inactive. Calls of active or inactive are those of the source. Calls follow the shape of the dose curve; as a rule, active = well fitted cell-killing curve with a large enough effect; inconclusive = small, poorly fitted or top-dose-only effect, or effect the other way; inactive = no such curve, though single readings can be large or run the other way.

These compounds were tested on PA-1 (assay: Confirmatory qHTS for gynecologic anti-cancer compounds from libraries of approved drugs and bioactive compounds). Conditions: gynecologic cancer cell panel viability, ATPlite luminescence, 48 h; series mostly up to 57.6 µM; activity change, negative = viability loss: at the top concentration.
Excerpt: National Center for Advancing Translational Sciences [NCATS] Assay Overview: Chemotherapeutic drug responses vary from cancer to cancer and from patient to patient. These variations could be caused by a number of factors including patient genomic background, tumor mutations, tumor heterogeneity, and aspects of drug treatment. Chemotherapeutic drug resistance is also a common issue and can lead to ineffective treatment and patient death. Here we have profiled the cell killing effects of thousands of compounds to characterize the responses in three gynecological cancers, identify cancer-selective compounds, and understand the diversity of responses to these compounds from pan-cancer suppressors to single cell line selective compounds. In this assay, we screened a 7,914 compound drug library that included approved drug and bioactive compounds in six ovarian, three cervical, and two placental cancer cell lines using the ATPlite assay for cell viability. ATPlite is a luminescence based assay reliant on the conversion of a luciferase substrate to light in the presence of ATP. As a cytotoxic compound will suppress growth and decrease the number of cells, the concentration of ATP will decrease, and less light signal will be detected in the well. Hits were selected from the primary screen for follow-up confirmation. For the confirmation screens, the ovarian cancer cell lines included CAOV-3, SK-OV-3, SW 626, ES-2, PA-1, and TOV-21G. The cervical cancer cell lines included HeLa, Ca Ski, and C-33 A. The placental cancer cell lines included JEG-3 and JAR. HEK 293T cells were used as the control cell line to determine the selectivity index. The ATPlite assay was used to determine the IC50 values.
Assay Protocol Summary: 1,000 cells in 4 uL of media were dispensed into white, solid bottom 1536-well plates using a Multidrop Combi (Thermo Scientific). The Assay plates were incubated for 16 hours at 37 C with 5% CO2 in assay plates, followed by the addition of 23 nL of DMSO or drug dissolved in DMSO. . Each compound was assayed in 11 concentrations (1:3 dilution) from 57.5 uM to 0.977 nM, using the automated Wako 1536 Pin Tool workstation and incubated at 37 C with 5% CO2 48 hours. 4 uL of ATPlite, the ATP monitoring reagent, was then added to the each well of the assay plates using the Multidrop Combi reagent dispenser followed by incubation for 15 minutes at room temperature. The resulting luminescence was measured using the ViewLux plate reader.
% is scaled to controls: 0 for no effect and ±100 for the full control effect; potency is read from the fitted curve at half-maximal effect.
Also: nearly all actives have a fitted effect of over 55% in size.

Row | Compound | Potency | activity change, negative = viability loss
1 | O=C(NCC(O)CO)c1ccncc1Nc1ccc(I)cc1F (stereo not given) | 0.0611 µM (active) | 
2 | COc1cc(N2CCC(N3CCN(C)CC3)CC2)ccc1Nc1ncc(Cl)c(Nc2ccccc2S(=O)(=O)C(C)C)n1 | 3.43 µM (active) | 
3 | Cc1cc(C2CCCCC2)n(O)c(=O)c1 | 3.53 µM (active) | 
4 | CCC1C(=O)N(C)c2cnc(Nc3ccc(C(=O)NC4CCN(C)CC4)cc3OC)nc2N1C1CCCC1 (stereo not given) | 0.0432 µM (active) | 
5 | COc1cc2c(Nc3ccc(NC(=O)c4ccccc4)cc3)ncnc2cc1OCCCN1CCOCC1 | 34.3 µM (active) | 
6 | CNc1nccc(-c2cccnc2Oc2cc(C(=O)Nc3cccc(C(F)(F)F)c3)ccc2C)n1 | 17.2 µM (active) | 
7 | FC(F)(F)c1ccc(/C=C/c2nc(COc3ccc(CCCCn4ccnn4)cc3)co2)cc1 | 0.0193 µM (active) | 
8 | Cc1nc(N)sc1-c1ccnc(Nc2ccc(N3CCOCC3)cc2)n1 | 4.32 µM (active) | 
9 | Cc1nc(N)ncc1-c1nc(N2CCOCC2)c2sc(C(C)(C)O)cc2n1 | 6.85 µM (active) | 
10 | CC(=O)O[C@H]1C(=O)[C@@]2(C)[C@H]([C@H](OC(=O)c3ccccc3)[C@]3(O)C[C@H](OC(=O)[C@H](O)[C@@H](NC(=O)c4ccccc4)c4ccccc4)C(C)=C1C3(C)C)[C@]1(OC(C)=O)CO[C@@H]1C[C@@H]2O | 0.0092 µM (active) | 
11 | CC(C)n1nc(-c2cc3cc(O)ccc3[nH]2)c2c(N)ncnc21 | 13.7 µM (active) | 
12 | COc1cc2c(cc1-c1c(C)noc1C)ncc1[nH]c(=O)n(C(C)c3ccccn3)c12 (stereo not given) | 2.17 µM (active) | 
13 | CCCCN(CCCC)C(=O)CN1C[C@H](c2ccc3c(c2)OCO3)[C@@H](C(=O)O)[C@@H]1c1ccc(OC)cc1 |  | 3.06%
14 | Nc1nc(=S)c2[nH]cnc2[nH]1 | 6.85 µM (active) | 
15 | Cc1cnc(Nc2ccc(CN3CCOCC3)cc2)nc1Nc1cccc(S(=O)(=O)NC(C)(C)C)c1 | 2.17 µM (active) | 
16 | Oc1cn2c(n1)Nc1ccc(Cl)c(Cl)c1C2 |  | 5.17% [at 19.5 µM]
17 | C=CC(=O)Nc1cc2c(Nc3ccc(F)c(Cl)c3)ncnc2cc1OCCCN1CCOCC1 | 30.6 µM (active) | 
18 | Nc1ccn([C@@H]2O[C@H](CO)[C@@H](O)C2(F)F)c(=O)n1 | 0.0611 µM (active) | 
19 | O=C(Nc1cn[nH]c1-c1nc2ccc(CN3CCOCC3)cc2[nH]1)NC1CC1 | 3.85 µM (active) | 
20 | CCc1c2c(nc3ccc(O)cc13)-c1cc3c(c(=O)n1C2)COC(=O)[C@]3(O)CC | 0.0769 µM (active) | 

Row | Compound | Potency | activity change, negative = viability loss
21 | CN1C(=O)C(Cc2c[nH]c3ccccc23)NC1=S (stereo not given) |  | 11% [at 19.5 µM]
22 | Cc1c(C)n(Cc2ccc(-c3ccccc3C(=O)O)cc2)c2ccc(C(=O)N[C@@H](C)c3ccc([N+](=O)[O-])cc3)cc12 |  | -26.3%
23 | CC1=C(CO)C(=O)O[C@@H]([C@@H](C)[C@H]2CC[C@H]3[C@@H]4C[C@H]5O[C@]56[C@@H](O)C=CC(=O)[C@]6(C)[C@H]4CC[C@]23C)C1 | 1.68 µM (active) | 
24 | CCN1C[C@H](C)n2c(c(O)c3c(=O)n(Cc4ccc(F)c(Cl)c4)nc(C(=O)NC)c32)C1=O |  | 33.3%
25 | Cc1nc(Nc2n[nH]c3c2CN(C(=O)NC(CN(C)C)c2ccccc2)C3(C)C)c2sccc2n1 (stereo not given) | 0.0243 µM (active) | 
26 | COc1cccc2c1C(=O)c1c(O)c3c(c(O)c1C2=O)C[C@@](O)(C(=O)CO)C[C@@H]3O[C@H]1C[C@H](N)[C@H](O)[C@H](C)O1 | 0.432 µM (active) | 
27 | CN(C)c1ccc2nc3ccc(=[N+](C)C)cc-3sc2c1 | 21.7 µM (active) | 
28 | CN(C[C@@H]1COCCO1)S(=O)(=O)Nc1ccc2ccc3ncc(-c4cnn(C)c4)cc3c(=O)c2c1 | 17.2 µM (active) | 
29 | CCN1CCN(Cc2ccc(-c3cc4c(NC(C)c5ccccc5)ncnc4[nH]3)cc2)CC1 (stereo not given) | 24.3 µM (active) | 
30 | CCC1=CC2CN(C1)Cc1c([nH]c3ccccc13)[C@@](C(=O)OC)(c1cc3c(cc1OC)N(C)[C@H]1[C@@](O)(C(=O)OC)[C@H](OC(C)=O)[C@]4(CC)C=CCN5CC[C@]31[C@@H]54)C2 (stereo not given in full) | 0.053 µM (active) | 
31 | COc1cccc2cc(-c3nc(C4CCC(C(=O)O)CC4)n4ncnc(N)c34)[nH]c12 (stereo not given) | 9.68 µM (active) | 
32 | COc1cc(Nc2c(C#N)cnc3cc(OCCCN4CCN(C)CC4)c(OC)cc23)c(Cl)cc1Cl | 13.7 µM (active) | 
33 | C[C@]12CCC(=O)C=C1[C@@H]1C[C@@H]1[C@H]1[C@@H]3[C@@H]4C[C@@H]4[C@@]4(CCC(=O)O4)[C@@]3(C)CC[C@@H]12 |  | -22.8%
34 | COc1ccc(OC)c(-c2nnc3ccc(-c4ccc(OC)c(O[C@@H]5CCOC5)c4)nn23)c1 | 5.44 µM (active) | 
35 | O=c1[nH]c(=O)n([C@H]2C[C@H](O)[C@@H](CO)O2)cc1F | 0.109 µM (active) | 
36 | NS(=O)(=O)OC[C@@H]1C[C@@H](n2ccc3c(N[C@H]4CCc5ccccc54)ncnc32)C[C@@H]1O | 0.685 µM (active) | 
37 | Nc1ccc(C(=O)Nc2cccc(-c3nc(N4CCOCC4)c4oc5ncccc5c4n3)c2)cn1 | 12.2 µM (active) | 
38 | CN(c1nccc(=O)[nH]1)C1CCN(c2nc3ccccc3n2Cc2ccc(F)cc2)CC1 |  | -2.59%
39 | CC[C@@]1(O)C(=O)OCc2c1cc1n(c2=O)Cc2cc3cc(O)ccc3nc2-1 | 0.109 µM (active) | 
40 | CCN(CC)CCOc1ccc(/C(=C(\Cl)c2ccccc2)c2ccccc2)cc1 | 28.2 µM (active) | 
